Test results as given in PubChem BioAssay (NCI).
This is part of a sample that, as a whole, favours compounds with a hit. Of some 83,000 tested, about 20% had one in any assay.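 Cells were grown in 96-well plates and exposed to the test compound at a single concentration for 48 hours; results are reported as percent growth, with values below 10 considered active.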 A number with no mark means an inactive call. Calls of active or inactive are those of the source.

How the values were obtained:
Assay in all cases: NCI-60 one-dose screen, 48 h (100 = growth as untreated, 0 = no growth, -100 = all killed)
Conditions in all cases: 10 µM unless noted
NCI-H23 lung = system: NCI-H23 lung
NCI-H226 lung = system: NCI-H226 lung
NCI-H322M lung = system: NCI-H322M lung
HOP-62 NSCLC = system: HOP-62 NSCLC
NCI-H460 lung = system: NCI-H460 lung
NCI-H522 lung = system: NCI-H522 lung
A549/ATCC NSCLC = system: A549/ATCC NSCLC
786-0 renal = system: 786-0 renal
COLO 205 colon = system: COLO 205 colon
DU-145 prostate = system: DU-145 prostate
K-562 leukemia = system: K-562 leukemia
MALME-3M melanoma = system: MALME-3M melanoma
MDA-MB-231 breast = system: MDA-MB-231 breast
RXF 393 renal = system: RXF 393 renal
SF-268 CNS = system: SF-268 CNS
SF-295 CNS = system: SF-295 CNS
SF-539 CNS = system: SF-539 CNS
UACC-257 melanoma = system: UACC-257 melanoma
HCT-15 colon = system: HCT-15 colon
M14 melanoma = system: M14 melanoma

Row | SMILES | growth (NCI-H23 lung) | growth (NCI-H226 lung) | growth (NCI-H322M lung) | growth (HOP-62 NSCLC) | growth (NCI-H460 lung) | growth (NCI-H522 lung) | growth (A549/ATCC NSCLC) | growth (786-0 renal) | growth (COLO 205 colon) | growth (DU-145 prostate) | growth (K-562 leukemia) | growth (MALME-3M melanoma) | growth (MDA-MB-231 breast) | growth (RXF 393 renal) | growth (SF-268 CNS) | growth (SF-295 CNS) | growth (SF-539 CNS) | growth (UACC-257 melanoma) | growth (HCT-15 colon) | growth (M14 melanoma)
1 | O=C(Nc1ncc([N+](=O)[O-])s1)c1cccc([N+](=O)[O-])c1 | 9.05% (active) | 29.3% | 35.9% | 25.3% | 43.4% | 8.27% (active) | 81.8% | 18% | 77% | 84.6% | 23.3% | 40.3% | 62.3% | 25.1% | 64.2% | 23.3% | 28.4% | 58.6% | 47.8% | 
2 | CSc1nc2c(c(=O)[nH]1)C(c1ccc(Cl)cc1)C1=C(N2)/C(=C/c2ccc(Cl)cc2)CNC1 (centres undefined) | 69% | 78.9% | 64.1% | -2.54% (active) | 37.3% | 79.3% | 32.2% | 88.4% | 29.2% | 39.3% | 8.37% (active) | 91.9% | 40.4% | 52.3% | 10.1% | 69.3% |  | 81.9% | 13.5% | 64.1%
3 | COC(=O)[C@]12CC[C@@H](C)[C@H](C)[C@@H]1C1=CC[C@@H]3[C@@]4(C)C=C(O)C(=O)[C@@]5(C)COC(=C54)C[C@@]3(C)[C@]1(C)CC2 | -73.1% (active) | -48.9% (active) | -25.3% (active) | -50.8% (active) | -66.2% (active) | -70.2% (active) | -59.5% (active) | -89.5% (active) | -63.9% (active) | -80.7% (active) | -97.8% (active) | -59% (active) | -52.7% (active) | -82.4% (active) | -45.3% (active) | -57.4% (active) | -91.4% (active) |  | -82.3% (active) | -63.2% (active)
4 | O=C1/C(=C/c2ccc([N+](=O)[O-])s2)Oc2ccc(Br)cc21 | -48.3% (active) | -57% (active) | -29.7% (active) | -49.8% (active) | -51.9% (active) | -77.7% (active) | -39.6% (active) | -13.4% (active) | -80% (active) | -72.1% (active) | -5.87% (active) | -59.7% (active) | -64% (active) | -59.9% (active) | -52.1% (active) | -31.3% (active) | -73.7% (active) | -39.2% (active) | -3.34% (active) | 
5 | CC1=NN(c2ccccc2Cl)C(=O)/C1=C\c1cn(S(=O)(=O)c2ccc(C)cc2)c2ccccc12 | 83.9% | 79.9% | 105% | 62.3% | 119% | 107% | 109% | 94.9% | 142% | 114% | 138% | 114% | 85.4% | 137% | 104% | 114% | 114% | 115% | 105% | 
6 | Fc1ccc(-c2nc(Nc3ccc(-c4nc5ccccc5[nH]4)cc3)nc(N3CCOCC3)n2)cc1 | -83.4% (active) | -64.5% (active) | -92.8% (active) | -73.9% (active) | -80.3% (active) | -73.9% (active) | -75.2% (active) | -94.5% (active) | -68.4% (active) | -94% (active) | -100% (active) | -73.4% (active) | -76.7% (active) | -91.1% (active) | -82.7% (active) | -94.4% (active) | -92.7% (active) |  | -92.6% (active) | -82.6% (active)
7 | O=C1C2C3C=CC(O3)C2C(=O)N1Nc1ccccc1 (centres undefined) | 106% | 109% | 124% | 117% | 112% | 117% | 103% | 107% | 124% | 112% | 103% | 120% | 99.8% | 119% | 102% | 107% |  | 104% | 104% | 104%
8 | CN(C)c1ccc(/C=C(\C#N)c2nc3ccccc3c(=O)[nH]2)cc1 | 70.2% | 74.1% | 89.7% | 105% | 87.3% | 84.2% | 99.5% | 91.9% | 111% | 93% | 118% | 75.8% | 76% | 91.1% | 69.4% | 92.9% | 93.6% |  | 97.2% | 97.3%
9 | CCN(CC)c1ccc(N=Nc2cc(Cl)ccc2Cl)c(NC(=O)CCC(=O)O)c1 | 101% | 98.1% | 111% | 86.6% | 108% | 106% | 101% | 108% | 106% | 108% | 98.8% | 91.8% | 81.4% | 116% | 105% |  | 79.9% | 117% | 89.5% | 101%
10 | CSc1ccc2c(c1)N(CCC1CCCCN1C)c1ccccc1S2 (centres undefined) | 83.9% | 107% | 64% | 68.8% | 46.8% | 56.3% | 63.9% | 43.9% | 18.9% | 68.7% | 1.49% (active) | 72.8% | 46.3% | 26.7% | 54.5% | 58.4% |  | 32.8% | 43.4% | -57.9% (active)
11 | Nc1ccc(S(=O)(=O)Nc2ncccn2)cc1 | 114% | 100% | 120% | 108% | 108% | 106% | 100% | 107% | 114% | 104% | 104% | 118% | 98.6% | 118% | 108% | 104% |  | 105% | 99.1% | 115%
12 | O=C(CCc1nnc(Cn2cncn2)o1)c1nc2ccccc2[nH]1 | 102% | 101% | 115% | 103% | 108% | 95.5% | 105% | 104% | 124% | 109% | 104% | 92% | 98.7% | 121% | 105% | 103% | 103% | 112% | 102% | 
13 | COc1cc([C@@H]2c3cc4c(cc3C(O[C@@H]3O[C@@H]5CO[C@@H](c6cccs6)OC5[C@H](O)[C@H]3O)C3COC(=O)[C@@H]32)OCO4)cc(OC)c1O (some centres undefined) | -32.5% (active) | -53.9% (active) | 7.81% (active) | -39.8% (active) | -36.7% (active) | -53.7% (active) | -48.3% (active) | -40.6% (active) | -23.8% (active) | -33.4% (active) | 4.5% (active) | -28.7% (active) | -18.8% (active) | -72.3% (active) | -17.1% (active) | -19.9% (active) | -35.5% (active) | -19.7% (active) | 5.54% (active) | 
14 | CC[C@]1(O)CC2CN(CCc3c([nH]c4ccccc34)[C@@](C(=O)OC)(c3cc4c(cc3OC)N(C)[C@H]3[C@@](O)(C(=O)OC)[C@H](OC(C)=O)[C@]5(CC)C=CCN6CC[C@]43[C@@H]65)C2)C1 (some centres undefined) | 16.1% | 48.9% | 54.4% | 31.7% | 2.54% (active) | -17.9% (active) | 17.2% | 13.8% | -50.7% (active) | -39.8% (active) | 7.74% (active) | 38.4% | 5.18% (active) | 25.9% | 4.83% (active) | 12.2% |  | 61.9% | 6.5% (active) | -15.6% (active)
15 | O=C1/C(=N/O)CCc2ccccc21 | 98.1% | 101% | 102% | 91.5% | 92.6% | 94% | 103% | 111% | 100% | 100% | 19.4% | 91.7% | 79.7% | 96.7% | 91% |  | 88.5% | 90.7% |  | 104%
16 | CCC(C)CC(C)C(=O)c1c(O)ccn(OC)c1=O (centres undefined) | 84.7% | 84.2% | 69.2% | 54.8% | 77.8% | 90.9% | 90.8% | 101% | 109% | 66.8% | 69.3% | 80.7% | 61.7% | 72.5% | 54.2% | 87.1% | 63.2% | 97.7% | 29.9% | 71.1%
